Screens from PubChem.
MITF TRPM1 HTS: increases MITF-driven TRPM1 promoter luciferase signal; SK-MEL-5 TRPM1-promoter luciferase, 24 h; % of positive control, neutral wells = 0; activation, % at 12.5 µM; 0.75% of 300,000 active;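 active means mean activation of at least 80% with every replicate also reaching 80%; inconclusive means mean reaches 80% but some replicate falls short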;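 further: 0% = neutral control wells and 100% = parthenolide positive control wells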
miR122 inh: blocks miR-122 activity in Huh7 sensor cells. Huh7 miR-122 Renilla luciferase sensor, 48 h; neutral wells = 0, positive control = 100. activation (reporter increase), % at 12.5 µM. 0.3% of 340,000 active;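 active means mean replicate activation score at least 90 and every replicate individually at or above 90; inconclusive means only one of the two criteria met; inactive means neither criterion met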;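 further: higher luciferase means less miR-122 activity so hits act as miR-122 inhibitors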
HIV Env fusion: inhibitors of HIV Env-mediated cell fusion | HeLa-JRFL Env/CEM21 cell fusion, luciferase | inhibition, % at 12.3 µM | 1.1% of 360,000 active;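 active means mean replicate inhibition score of at least 50 and every replicate individually at or above 50; inconclusive means only one of the two criteria met; inactive means mean below 50 and not all replicates reaching 50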;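 further: 0% = plate neutral controls and 100% = maraviroc near 300 nM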
Wnt act: activates Wnt/beta-catenin signaling in a reporter cell assay; activation, % at 9.35 µM; 1.2% of 300,000 active; activator, plate reader; in the data active means activation above about 30%, passing the limit was not always enough; inconclusive means no clear call, values can overlap the other calls;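 further: 0% = neutral control wells and 100% = positive control wells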
esBAF inh: inhibitors of esBAF chromatin remodeling in mouse ES cells; Bmi1-luciferase knock-in reporter, 24 h; 100% = twice the neutral-well signal; reporter increase, % at 12.5 µM; 2% of 350,000 active; in the data active means activation above about 40%; inconclusive means no clear call, values can overlap the other calls;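 further: 0% = median of the plate's neutral control wells and 100% = double that signal; a rise in the Bmi1 reporter signal indicates esBAF inhibition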
* hit, by the source's call; u = inconclusive; x = no result shown; [ ] = another dose, or the depositor's remark. Rows were chosen to be rich in hits. Some 3.4% of all compounds tested hit in one or more screens of this group.

SMILES	MITF TRPM1 HTS	miR122 inh	HIV Env fusion	Wnt act	esBAF inh
Cc1ccc(OCCOc2ccc(Br)cc2)c([N+](=O)[O-])n1	123.3*	-0.9	-30.8	13.0	64.7*
CCN(CC)CCCn1c2c(c(SCC(=O)Nc3cc(C)cc(C)c3)nc1=O)CCC2	x	-7.3	-1.4	-1.1	-7.1
O=C(NC1CC1)C1=C[C@H](c2csc3ccccc23)C[C@H](OCCCCO)O1	-13.4	1.8	-22.8	4.3	-1.7
O=C(CN1CCN(c2cccc(Cl)c2)CC1)Nc1ccc([N+](=O)[O-])cc1C(=O)Nc1ccccc1F	5.4	x	93.0*	-8.7	x
Cc1ccc2nc(NC(=O)CSCC(=O)OCC(=O)c3ccc(Br)cc3)sc2c1	x	-2.4	73.1*	-29.0	-67.0
O=C(O)/C=C/C(=O)c1ccc2c(c1)CCc1ccccc1-2	-68.8	-3.3	-163.2	19.3	43.9*
CCC(=O)Nc1ccc2c(c1)C(=O)N(C)C[C@@H](OC)[C@@H](C)CN(Cc1ccccc1C(=O)O)[C@@H](C)CO2	x	x	x	x	-2.1
c1ccc(OCCNc2ccn3nc(-c4ccco4)cc3n2)cc1	x	-2.7	-20.2	-1.2	48.3*
CO[C@H]1CN(C)C(=O)c2ccc(NC(C)=O)cc2OC[C@@H](C)N(C(=O)Cc2ccccn2)C[C@H]1C	x	x	-3.3[16.7 µM]	x	-4.7
Cc1nc(N)sc1N=Nc1ccccc1C(F)(F)F	159.1*	x	-103.9	28.0	u
C[C@H]1CN([C@@H](C)CO)C(=O)c2cc(N(C)C)ccc2O[C@H]1CN(C)S(=O)(=O)c1ccc(Cl)cc1	x	4.3[16.7 µM]	x	x	8.2
S=C(NCCc1ccccc1)NCCc1ccccc1	23.0	x	5.6	x	x
C[C@@H]1CN([C@@H](C)CO)C(=O)Cc2cc(NC(=O)Nc3ccc4c(c3)OCO4)ccc2O[C@H]1CN(C)CC1CCCCC1	x	-6.6[16.7 µM]	16.6[16.7 µM]	x	0.1
O=C(/C=C/c1cccnc1)c1ccc(F)c(F)c1	15.1	x	-5.5	3.3	-1.5
O=C(Nc1cccc(Cl)c1)OCCOc1ccccc1	79.5	-3.6	-15.2	7.1	60.6*
O=C1c2ccccc2NC(c2ccc(Cl)cc2Cl)N1O (centres undefined)	-2.5	-14.4	x	x	-1.8
COc1ccc(CN(C)C[C@H]2OCCCC[C@@H](C)Oc3ccc(NC(=O)Nc4cccc5ccccc45)cc3C(=O)N([C@@H](C)CO)C[C@@H]2C)cc1	x	-12.7[16.7 µM]	-62.9[16.7 µM]	x	-3.4
CSCc1ccc(C(=O)NCCSc2ccc(Br)cc2)cc1	108.0*	x	-93.6	u	47.8*
O=C(NC(=S)Nc1ccccn1)c1ccc([N+](=O)[O-])cc1	78.2	1.7	-51.2	x	76.6*
COc1ccc(-c2cn(CC[C@H]3CC[C@@H](NC(=O)Cc4ccccn4)[C@H](CO)O3)nn2)cc1	x	x	8.0[16.7 µM]	x	-0.3
CNC(=O)COC(=O)c1cc2c(C)nn(-c3ccc(F)cc3)c2s1	11.7	-5.3	x	-1.0	-6.4
C[C@H]1CN([C@@H](C)CO)S(=O)(=O)c2ccc(-c3ccncc3)cc2O[C@@H]1CN(C)Cc1ccc(Oc2ccccc2)cc1	x	55.5[16.7 µM]	33.4[16.7 µM]	x	-30.8
CCn1c(C)cc(C(=O)COC(=O)c2cccnc2SC)c1C	27.0	-5.0	-126.5	16.8	52.8*
CC(=O)N1CCc2cc(S(=O)(=O)NCCCN3CCN(Cc4ccccc4)CC3)ccc21	13.9	301.6*	-3.1	x	-4.1
Fc1ccccc1-c1ccc(/C=N/Nc2nc3ccccc3[nH]2)o1	13.1	x	-204.3	53.1*	x
SMILES	MITF TRPM1 HTS	miR122 inh	HIV Env fusion	Wnt act	esBAF inh
C=CC[C@H](CC(=O)NCCO)C(=O)N[C@H](COC(=O)[C@@H](CC=C)Cc1ccc(F)cc1)Cc1ccccc1	5.5	-4.5	59.1*	-3.5	-8.1
COc1ccc(CN(C)C[C@H]2OCCCC[C@H](C)Oc3ccc(NS(=O)(=O)c4ccc(F)cc4)cc3C(=O)N([C@H](C)CO)C[C@@H]2C)cc1	x	-3.3[16.7 µM]	-16.2[16.7 µM]	x	-2.8
C[C@@H]1CN([C@@H](C)CO)C(=O)Cc2cc(NC(=O)NC3CCCCC3)ccc2O[C@@H]1CN(C)S(=O)(=O)c1ccc(Cl)cc1	x	-18.8[16.7 µM]	59.5*[16.7 µM]	x	8.3
C[C@H]1CN([C@@H](C)CO)C(=O)Cc2cc(NC(=O)Nc3ccc(C(F)(F)F)cc3)ccc2O[C@@H]1CN(C)S(=O)(=O)c1cccs1	x	-4.1[16.7 µM]	-7.1[16.7 µM]	x	3.0
O=[N+]([O-])c1ccc(COc2cccc3cccnc23)cc1	93.4*	-2.5	-51.1	13.2	82.9*
Cc1cccc(NC(=O)c2ccc(S(=O)(=O)N(C)C)cc2)n1	11.0	-7.3	x	x	49.4*
COc1ccc2c3c(n(C)c2c1)[C@H](CO)N(C(=O)c1ccccc1)CC31CN(C(=O)c2ccccc2)C1	x	x	-14.7[16.7 µM]	x	x
O=S(=O)(NCc1ccco1)c1ccc2ccccc2c1	-1.8	95.2*	1.4	-0.8	1.9
O=C(NC(=S)Nc1ccccn1)c1ccccc1	32.5	x	-64.4	39.2*	3.7
CCSc1nnc(NC(=O)c2csc(C)c2)s1	84.0*	-1.1	-69.1	17.8	38.3
CCOC(=O)c1cccc(NC(=O)Nc2ccc(OCC)cc2)c1	35.4	x	-24.4	11.8	x
CCC(C)(C)n1nnnc1C(c1ccc(C)cc1)N(Cc1ccco1)Cc1cccs1 (centres undefined)	4.9	7.9	134.7*	-5.7	-25.4
O=C(N/N=C/c1ccc[nH]1)c1ccc(COc2cccc3cccnc23)cc1	-46.6	-19.3	70.8*	-6.7	-26.0
CC(C)NC(=O)N[C@H]1CC[C@@H](CCNS(=O)(=O)c2ccc(F)cc2)O[C@@H]1CO	x	x	-1.0[16.7 µM]	x	-1.6
COC(=O)C[C@H]1CC[C@H]2[C@H](COc3ccc(NC(=O)c4cccc(OC)c4)cc3C(=O)N2C)O1	x	-2.0[16.7 µM]	2.8[16.7 µM]	x	2.2
COc1ccc(-c2cccc([C@H]3[C@@H]4C=CC[C@@H](C)[C@@H]4C(=O)N3Cc3ccccc3)c2)cc1	10.3	-1.2	42.6	-2.0	0.9
CCn1c(=O)c(CCC(=O)N2CCN(c3ccccn3)CC2)c(C)c2c(C)nn(-c3cccc(C)c3)c21	-34.7	-4.5	58.2*	-3.1	-14.7
COc1cc(/C=C2/CCC/C(=C\c3cc(O)c(OC)c(Cl)c3)C2=O)cc(Cl)c1O	-10.0	113.4*	27.4	41.4*	-53.3
C[C@H]1CN([C@@H](C)CO)C(=O)c2ccccc2-c2ccccc2CO[C@@H]1CN(C)Cc1ccc(F)cc1	x	x	u	x	-8.9
CN(C)S(=O)(=O)c1ccc2c(c1)nc(CCC(=O)NCC1CCCCC1)n2C	x	164.0*	20.7	-8.9	-4.2
CCC1CCCCN1CCCNC(=O)c1ccc2nc(N3CCC(C)CC3)sc2c1 (centres undefined)	-41.0	-9.5	-52.7	16.1	58.2*
O=C(NCCCCCCNC(=O)c1ccccc1O)c1ccccc1O	-10.8	-2.9	7.8	-0.4	6.3
COc1ccc(Cc2nc3ccc(C(=O)NCC(C)(C)OC)cc3o2)cc1	104.3*	-6.5	-30.8	8.1	76.3*
Cc1nn(C)c(C)c1NC(=O)CSc1nc(C2CC2)nc2c1cnn2-c1ccccc1	-1.1	-2.0	56.6*	-11.5	-4.8
